Assay results from the supplement of paper PMC12636033.
± gives the standard deviation of the averaged measurements. Whole data set: some 33,000 sequences, median “E-score (rank enrichment, -0.5 to 0.5)” near -0.0068, cut for the highest 2% near 0.24. The sample as a whole holds a higher share of the highest values than the screen did.

What follows are sequences tested on muMax20 (Max(13-93) K31hArg/K57hArg, M65Nle) (assay: PBM 8-mer E-score (E-score (rank enrichment, -0.5 to 0.5)); higher = stronger preferential binding).
Protocol: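 Protein binding microarray (universal PBM chip covering all 10-mers in fixed probe flanks) with chemically synthesized human Max(13-93) bHLH-LZ analogs (not full-length Max) bearing noncanonical residues (hArg, Tha, Aib, Nle at 65) and aromatic Cys staples. Read-out per 8-mer (and its reverse complement): E-score (rank-based enrichment, -0.5 to 0.5) and Z-score of median probe intensity.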

Row | Sequence | PBM 8-mer E-score
1 | ATTCACAG | -0.0684 ± 0.13
2 | AAGTAGAT | 0.0944 ± 0.081
3 | AAATCGCG | -0.0409 ± 0.032
4 | CCACGTGG | 0.475 ± 0.032
5 | ATGCCCAC | 0.164 ± 0.033
6 | AAAAATAT | 0.229 ± 0.035
7 | AAACCGTC | -0.172 ± 0.074
8 | CACTTGCC | 0.168 ± 0.14
9 | ACTATGCG | 0.16 ± 0.042
10 | ATAACTAT | 0.241 ± 0.0068
11 | GGAACGAC | -0.0812 ± 0.036
12 | AACACTCT | -0.00142 ± 0.039
13 | ATCACGTA | 0.144 ± 0.055
14 | AGAAATAA | 0.259 ± 0.097
15 | CCCCGCCC | 0.322 ± 0.043
16 | AGTGTAGG | 0.0989 ± 0.087
17 | ATATTAAC | 0.196 ± 0.0065
18 | TAATTGTA | 0.146 ± 0.091
19 | ACGAAGCG | -0.0243 ± 0.071
20 | CAACAATA | 0.324 ± 0.022
21 | GTCCGATA | -0.0402 ± 0.11
22 | GTTCACAA | -0.0567 ± 0.038
23 | AAAGTCCG | -0.148 ± 0.0098
24 | GATATGTA | 0.103 ± 0.057
25 | AACTTCTC | -0.0128 ± 0.016

Row | Sequence | PBM 8-mer E-score
26 | ATACAACG | 0.203 ± 0.026
27 | AAGCACGA | 0.0985 ± 0.076
28 | ATAAACAA | 0.27 ± 0.049
29 | AATCACAG | -0.113 ± 0.046
30 | AACGGCTG | -0.184 ± 0.1
31 | AGGCGCGG | -0.125 ± 0.07
32 | TCAATCCA | 0.105 ± 0.008
33 | TATTGTAA | 0.242 ± 0.023
34 | CCGTGCAC | 0.0347 ± 0.013
35 | AATATTTC | 0.209 ± 0.035
36 | TCTTATAA | 0.115 ± 0.051
37 | ATCTTGAG | 0.251 ± 0.011
38 | GCAAATCA | -0.0323 ± 0.096
39 | GCACGTGC | 0.454 ± 0.049
40 | ACAGAGCC | -0.0681 ± 0.01
41 | ACTAATAG | 0.191 ± 0.025
42 | ATTATTAC | 0.255 ± 0.028
43 | GGCCAAGA | -0.116 ± 0.056
44 | AACGCGGA | -0.13 ± 0.019
45 | TCCCCTCA | 0.14 ± 0.1
46 | GATTAGAA | 0.0438 ± 0.032
47 | AAAACGGC | 0.3 ± 0.099
48 | AATAATGT | 0.258 ± 0.068
49 | GAGGTAGA | 0.0124 ± 0.047
50 | GTTAAGTA | 0.063 ± 0.021

Row | Sequence | PBM 8-mer E-score
51 | ATACACAC | 0.208 ± 0.053
52 | CACCGCTG | -0.316 ± 0.09
53 | CACCCCTC | 0.11 ± 0.013
54 | CACCAGGG | -0.137 ± 0.034
55 | ATAAAAAA | 0.189 ± 0.02
56 | GACGTGGA | 0.04 ± 0.064
57 | ACTTCCGC | -0.0937 ± 0.045
58 | AAAGTCTG | 0.032 ± 0.042
59 | AGGTACAA | 0.128 ± 0.024
60 | ATAAATAG | 0.167 ± 0.075
61 | GATATTTA | 0.104 ± 0.032
62 | CATATTAC | 0.0522 ± 0.03
63 | CTAATATC | 0.214 ± 0.06
64 | AGTTCACC | -0.068 ± 0.0075
65 | GATAAAAC | 0.203 ± 0.078
66 | ATCCCGCG | -0.0553 ± 0.1
67 | ATGATTGA | 0.127 ± 0.063
68 | AATAAATT | 0.213 ± 0.037
69 | CAGACACG | -0.0512 ± 0.046
70 | CTACTAAG | -0.0701 ± 0.18
71 | GATAATCA | 0.311 ± 0.07
72 | ATTCGTGC | 0.0424 ± 0.086
73 | ATATGGGG | 0.0664 ± 0.016
74 | CACATGCG | 0.172 ± 0.11
75 | AAACAATA | 0.234 ± 0.038

Row | Sequence | PBM 8-mer E-score
76 | CCACCCCC | -0.12 ± 0.084
77 | GGAATCGA | -0.191 ± 0.065
78 | TATATAAA | 0.304 ± 0.05
79 | TGTAGTAA | 0.258 ± 0.033
80 | GACGATAA | 0.0693 ± 0.077
81 | CACATGTG | 0.418 ± 0.015
82 | ACACATGG | 0.271 ± 0.06
83 | ACAACATG | 0.265 ± 0.008
84 | GATGTTTA | 0.0668 ± 0.12
85 | CGTTCGAA | -0.071 ± 0.086
86 | CGGCGGGA | -0.2043 ± 0.0015
87 | GCGAAATA | 0.104 ± 0.11
88 | CTTCTCAA | 0.0152 ± 0.1
89 | CTTATTAC | 0.101 ± 0.014
90 | ACCTACTG | 0.118 ± 0.053
91 | ACGTTTGC | 0.0313 ± 0.0058
92 | ACATGGTG | 0.241 ± 0.053
93 | AATACAAA | 0.343 ± 0.042
94 | CCGTGCGC | -0.143 ± 0.07
95 | ACATGTTC | 0.1643 ± 0.00078
96 | GCGGTTGA | -0.134 ± 0.11
97 | ATTTGAAA | 0.203 ± 0.025
98 | AGCATTAA | 0.232 ± 0.0024
99 | CTATTAGA | -0.0357 ± 0.074
100 | CTATGTGC | 0.175 ± 0.034

Row | Sequence | PBM 8-mer E-score
101 | CAGAGCCA | -0.17 ± 0.01
102 | ATATAACC | 0.171 ± 0.041
103 | CGTGAATC | -0.00172 ± 0.048
104 | ATTTACCC | 0.0541 ± 0.029
105 | ATAGAAAT | 0.15 ± 0.089
106 | ACCCCGAG | -0.142 ± 0.045
107 | TTAAAGAA | 0.17 ± 0.072
108 | AAGCTGTA | 0.111 ± 0.038
109 | ATTAAGTA | 0.24 ± 0.02
110 | AACATACC | 0.0171 ± 0.02
111 | CTACAAGC | -0.0802 ± 0.066
112 | AGGCCGGC | -0.211 ± 0.028
113 | GAGTGGAA | -0.00431 ± 0.092
114 | ACCATATC | 0.0503 ± 0.19
115 | ATGTATTA | 0.22 ± 0.012
116 | CTGTGGTA | 0.0865 ± 0.061
117 | GACGGATA | -0.139 ± 0.049
118 | AATTAATA | 0.271 ± 0.013
119 | ACTTCCTC | 0.052 ± 0.096
120 | CCTAGCCG | -0.253 ± 0.052
121 | AAGTAGCC | -0.0862 ± 0.0056
122 | AGACGGGA | -0.0877 ± 0.053
123 | GGTCGGCA | -0.172 ± 0.038
124 | CATTGCGG | -0.148 ± 0.13
125 | ACATGTCT | 0.183 ± 0.035

Row | Sequence | PBM 8-mer E-score
126 | ACGCGCGT | 0.19 ± 0.13
127 | TAAAAATA | 0.131 ± 0.048
128 | GTTTTATA | 0.261 ± 0.059
129 | CCAAAACA | 0.231 ± 0.1
130 | CGCGTTAG | -0.0996 ± 0.017
131 | AGCGCTCC | -0.263 ± 0.015
132 | CTATACGA | -0.122 ± 0.029
133 | CAACAATG | 0.137 ± 0.096
134 | ACACTGCC | -0.0509 ± 0.054
135 | AAGATGAG | -0.0108 ± 0.035
136 | CCTTAAGA | 0.0233 ± 0.059
137 | CAAGAAAA | 0.0576 ± 0.13
138 | AACACCAA | 0.239 ± 0.018
139 | CTAATCAG | -0.0349 ± 0.028
140 | ATCATGAT | 0.289 ± 0.0047
141 | GAACCGAA | 0.0388 ± 0.025
142 | ATTACGGA | 0.0432 ± 0.041
143 | AAAACTTT | 0.133 ± 0.058
144 | ACAACCAT | 0.29 ± 0.03
145 | TATATAGA | 0.0968 ± 0.19
146 | GAAGCACC | -0.0676 ± 0.049
147 | CTATACCC | -0.0276 ± 0.12
148 | GCACATGC | 0.166 ± 0.06
149 | AATTAAGC | 0.191 ± 0.046
150 | ACCACATA | 0.0727 ± 0.0036

Row | Sequence | PBM 8-mer E-score
151 | ATAAGAAC | 0.24 ± 0.081
152 | AACAATTG | 0.131 ± 0.0086
153 | CATGCGTA | 0.259 ± 0.15
154 | ACACGTAC | 0.137 ± 0.036
155 | GTTAACAA | 0.17 ± 0.0025
156 | CTAACATC | 0.042 ± 0.045
157 | ATGTGATA | 0.24 ± 0.12
158 | AAAACATT | 0.127 ± 0.061
159 | ATTAGATA | 0.262 ± 0.057
160 | CCTTATTC | -0.029 ± 0.059
161 | AACGTGAT | 0.272 ± 0.01
162 | CTTAAATA | 0.0909 ± 0.014
163 | CATATAGA | 0.145 ± 0.049
164 | CAACTGCC | 0.0721 ± 0.014
165 | ATAGTAAA | 0.262 ± 0.012
166 | CCTTGCGC | -0.034 ± 0.012
167 | CTTTTTCA | 0.0825 ± 0.076
168 | CATGGCAC | 0.0103 ± 0.037
169 | ATGTCTAC | -0.0533 ± 0.013
170 | CTAACTCA | 0.0355 ± 0.056
171 | GGGCGGAC | -0.19 ± 0.067
172 | CATTACAA | 0.184 ± 0.097
